Screening results (PubChem BioAssay)
This is a sample that favours compounds with a hit; in the whole collection about 8% have one here.
Coupling enz – counter-screen for Giardia aldolase inhibitors: coupling enzyme system; coupling enzyme system counterscreen, AmpLite Red fluorescence; activity change, negative = inhibition, % at 58.2 µM, hits read low; hit rate 0.67% among 290,000; AID 2472; in the data active = activity change below about -30%
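Fluorescence at 525 nm excitation and 598 nm emission measured inhibition of the coupled detection system without aldolase. Compounds (at 57.5 uM final) were preincubated 10 min at room temperature with coupling enzyme reagent before a 20 min substrate/AmpLite Red step.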
ELG1 DNA repair – ELG1-dependent DNA repair inhibition; AID 504467; Potency, µM (series often up to 46.1 µM), actives largely listed as inhibitors; hit rate 2.3% among 330,000; HEK293T ELG1-luciferase reporter, luminescence, 16 h; DNA damage induced by 5-fluorouridine; also: nearly all actives have a fitted effect of over 55% in size
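DMSO vehicle served as the neutral condition. Each well held 2,000 cells given 5-fluorouridine plus compound; after 16 hr at 37 °C/5% CO2, ONE-Glo was added and luciferase measured 30 min later.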
RORgamma inh – inhibitors of mouse ROR gamma transcriptional activity; Drosophila S2 Gal4-RORgamma UAS-luciferase reporter, 20 h; Potency, µM (top dose mostly 53.6 µM), usual class: inhibitors; hit rate 5.4% among 310,000; AID 2551; also: nearly all actives have a fitted effect of over 60% in size
Target sequence (P51450 whole entry, looked up, the tested form may be a part): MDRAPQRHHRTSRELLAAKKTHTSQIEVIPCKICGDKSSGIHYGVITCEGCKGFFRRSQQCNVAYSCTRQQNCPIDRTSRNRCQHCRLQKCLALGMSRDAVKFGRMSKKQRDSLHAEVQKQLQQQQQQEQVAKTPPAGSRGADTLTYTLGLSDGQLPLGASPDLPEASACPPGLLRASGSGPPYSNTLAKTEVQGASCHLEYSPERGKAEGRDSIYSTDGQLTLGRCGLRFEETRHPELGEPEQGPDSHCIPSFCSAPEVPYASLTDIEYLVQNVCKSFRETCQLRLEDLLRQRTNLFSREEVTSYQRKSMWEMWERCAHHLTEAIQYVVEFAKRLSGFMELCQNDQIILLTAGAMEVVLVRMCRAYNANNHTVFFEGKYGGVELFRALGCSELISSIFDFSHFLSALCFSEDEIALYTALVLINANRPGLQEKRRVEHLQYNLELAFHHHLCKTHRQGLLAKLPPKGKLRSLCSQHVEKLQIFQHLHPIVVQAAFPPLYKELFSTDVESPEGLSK
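Drosophila S2 cells stably expressing Gal4-DBD/mouse RORγ fusion under metallothionein promoter plus UAS-luciferase; compound 1 h, then 700 uM CuSO4 induction for 20 h at ambient temperature; inhibition read as reduced luminescence.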
TSHR antag – antagonists of human thyroid stimulating hormone receptor | P16473 | TSHR-expressing cells, TSH-stimulated cAMP HTRF, 2 h; stronger effect = lower value | activity change, negative = inhibition, % at 11.5 µM | hit rate 0.2% among 330,000 | AID 504810;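 active = activity change below a set negative limit, meaning inhibition stronger than a set level, cut at about -70% in these data; inconclusive = activity change between two set negative limits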
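Read-out is FRET at 665 nm (cryptate excitation 337 nm) from a cryptate-tagged anti-cAMP antibody, competed by cell cAMP against cAMP-d2. Compounds are tested on freshly harvested TSHR cells challenged with 4nM TSH (EC80) for 2 hours at 37 deg C.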
VP16 counter – Gal4-VP16 reporter inhibition counter-screen; Drosophila S2 Gal4-VP16 UAS-luciferase, luminescence, 20 h; Potency, µM (doses to about 53.6 µM), actives largely listed as inhibitors; AID 2546; hit rate 3.5% among 310,000;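 also: Gal4-VP16 expression switched on by copper sulfate through the metallothionein promoter; nearly all actives have a fitted effect of over 50% in size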
Hits are given with their value; [ ] = remark or other dose. Unless noted, calls follow the shape of the dose curve; as a rule, active = well fitted curve in the direction sought with a large enough effect; inconclusive = small, poorly fitted or top-dose-only effect, or another doubt; inactive = no such curve, though single readings can be large; an effect the other way counts as inactive or inconclusive.

`COc1cc(N)c(Cl)cc1C(=O)CCC1CCN(CCNS(C)(=O)=O)CC1` gave Coupling enz inactive, RORgamma inh inactive and VP16 counter inactive.
`Cc1cccc(C)c1NC(=O)CN(C)CC(=O)c1c(N)n(Cc2ccccc2)c(=O)n(C)c1=O` gave ELG1 DNA repair inconclusive and TSHR antag inactive.
`S=C1NC2=C(CCCC2)C2(CCCCC2)N1` gave Coupling enz inactive, ELG1 DNA repair inactive, RORgamma inh 2µM, TSHR antag inactive and VP16 counter 1.8µM.
Screening CN(C(=O)COC(=O)/C=C/c1cccc([N+](=O)[O-])c1)C1CCS(=O)(=O)C1 (stereo not given) returned Coupling enz inactive, ELG1 DNA repair 13µM, RORgamma inh inactive, TSHR antag inactive and VP16 counter inactive.
Screening Oc1[nH]c2ccc(Br)cc2c1N=NC(=S)N1CCOCC1 returned Coupling enz inactive, ELG1 DNA repair inactive, RORgamma inh 1.6µM, TSHR antag inactive and VP16 counter 1.6µM.
Screening CCOC(=O)Cc1nn(CC)c(=O)c2ccccc12 returned Coupling enz inactive, ELG1 DNA repair inactive, RORgamma inh inactive, TSHR antag inactive and VP16 counter inactive.
CCNCc1nc2cc(Cl)ccc2c(=O)[nH]1 was read as Coupling enz inactive, ELG1 DNA repair inconclusive, RORgamma inh 6.3µM, TSHR antag inactive and VP16 counter 16µM.
COC(=O)/C=C1\S/C(=N/NC(=O)c2ccccc2)NC1=O was read as Coupling enz inactive, ELG1 DNA repair inactive, RORgamma inh 11µM, TSHR antag inactive and VP16 counter 11µM.
Screening O=C(CN1c2ccccc2Sc2ccccc21)NNC(=S)Nc1ccc(Cl)cc1 returned Coupling enz inactive, ELG1 DNA repair inconclusive, RORgamma inh 10µM, TSHR antag inactive and VP16 counter inconclusive.
`CCC(c1n[nH]c(=S)n1-c1ccccc1)N(C)C` (stereo not given) gave Coupling enz inactive, ELG1 DNA repair inactive, RORgamma inh inactive, TSHR antag inactive and VP16 counter inactive.
O=C1C(=O)c2ccccc2C([O-])=C1[n+]1ccccc1 was read as Coupling enz inactive, ELG1 DNA repair 18.3µM, RORgamma inh inactive, TSHR antag inactive and VP16 counter inactive.
`O=c1c2ccc([N+](=O)[O-])cc2ncn1CCOc1ccccc1` gave Coupling enz inactive, ELG1 DNA repair inconclusive, RORgamma inh inactive, TSHR antag inactive and VP16 counter inactive[10 µM].
Screening CCCCCCCCN=C(N)c1ccc(C(=O)OCC2CCCCC2)cc1 returned Coupling enz inactive, RORgamma inh 7.94µM and VP16 counter inactive.
COc1ccc(C(=O)c2coc3c2C(=O)C(=O)c2ccccc2-3)cc1 was read as Coupling enz -74.6, ELG1 DNA repair inconclusive, RORgamma inh 11.2µM, TSHR antag inactive and VP16 counter inconclusive.
Cc1cccc(C(=O)NNC(=O)c2ccccc2O)c1 was read as Coupling enz inactive, ELG1 DNA repair inconclusive, RORgamma inh 13µM, TSHR antag inactive and VP16 counter inconclusive.
COc1ccccc1Nc1nc(N)nc(CN2CC(C)CC(C)C2)n1 (stereo not given) was read as Coupling enz inactive, ELG1 DNA repair inactive, RORgamma inh 8.91µM, TSHR antag inactive and VP16 counter inactive[10 µM].
Screening CN(C)c1ccc(Nc2ncnc3ccc(Br)cc23)cc1 returned Coupling enz inactive, ELG1 DNA repair 8.2µM, RORgamma inh inactive[1.91 µM], TSHR antag inactive and VP16 counter inactive.
For O=[N+]([O-])c1ccc(-c2cn(-c3ccccc3)c(=S)[nH]2)cc1 the results were Coupling enz inactive, ELG1 DNA repair inconclusive, RORgamma inh inconclusive, TSHR antag inactive and VP16 counter inconclusive.
Screening COc1ccc(S(=O)(=O)N(C)C[C@H]2Oc3ccc(NC(=O)C4CC4)cc3C(=O)N([C@H](C)CO)C[C@@H]2C)cc1 returned ELG1 DNA repair inconclusive and TSHR antag inactive.
`CC(CCN1CCN(CCO)CC1)c1ccccc1` (stereo not given) gave Coupling enz inactive, ELG1 DNA repair inactive, RORgamma inh 2.8µM, TSHR antag inactive and VP16 counter inactive.
COc1cc2c(cc1OC)C1O[C@](CCCCN3C(=O)c4ccccc4C3=O)(C2)OC2=C1C(=O)CC(C)(C)C2 was read as Coupling enz inactive, RORgamma inh inactive[10 µM] and VP16 counter inactive[10 µM].
`Cn1cc(Cl)c(C(=O)OCC(=O)c2ccccc2)n1` gave Coupling enz inactive, ELG1 DNA repair inconclusive, RORgamma inh inactive, TSHR antag inactive and VP16 counter inactive.
`CCNC(=O)CN(c1ccc(F)cc1)S(=O)(=O)c1ccc2c(c1)OCCO2` gave Coupling enz inactive, ELG1 DNA repair inactive, RORgamma inh inactive, TSHR antag inactive and VP16 counter inactive.
`CC(C)c1ccc(CNC(=O)C(=O)Nc2nccs2)cc1` gave Coupling enz inactive, ELG1 DNA repair inactive, RORgamma inh inactive, TSHR antag inactive and VP16 counter inactive[10 µM].
Screening Cc1ccc(NC(=O)c2cc(C(C)(C)C)nn2Cc2ccccc2)cc1 returned Coupling enz inactive, ELG1 DNA repair inconclusive, RORgamma inh inactive, TSHR antag inactive and VP16 counter inactive.
CCC(=O)NC(c1ccco1)c1cc(Cl)c2cccnc2c1O (stereo not given) was read as Coupling enz inactive, ELG1 DNA repair inactive, RORgamma inh 1.41µM, TSHR antag inactive and VP16 counter 2.82µM.
`Cn1ncc([N+](=O)[O-])c1C(=O)N1CCCCCC1` gave Coupling enz inactive, ELG1 DNA repair inactive and TSHR antag inactive.
Screening CC(=O)Oc1ccc(N(C(C)=O)S(=O)(=O)c2ccc(Cl)cc2)c2ccccc12 returned Coupling enz inactive, ELG1 DNA repair 18µM, RORgamma inh inconclusive, TSHR antag inactive and VP16 counter inconclusive.
For O=C(N/N=C/c1ccccc1Br)c1cccc(S(=O)(=O)N2CCOCC2)c1 the results were ELG1 DNA repair inconclusive and TSHR antag inactive.
`C[C@]12c3[nH]c4cc(-c5ccco5)ccc4c3CCN1C(=O)[C@@H](CC(=O)NCCC1=CCCCC1)C[C@@H]2C(=O)N1CCOCC1` gave ELG1 DNA repair inactive and TSHR antag inactive.
For CC1=NN(C(N)=S)C(=O)C1N=Nc1ccccc1Cl (stereo not given) the results were Coupling enz inactive, ELG1 DNA repair inconclusive, RORgamma inh 0.63µM, TSHR antag inactive and VP16 counter 1µM.
Screening Cc1ccc(/C=N/NC(=O)c2ccc(Br)o2)s1 returned Coupling enz inactive, ELG1 DNA repair inconclusive, RORgamma inh 8.9µM, TSHR antag inactive and VP16 counter 10µM.
